This note sets out measurements from PubChem BioAssay (Tox21).

Molecules are shown by their SMILES. “And” between values parts separate entries of the source, which are not always exact repeats. Equal entries are not always repeated. Inconclusive results are not listed. Entries that show only a call come without a potency. A number with no mark means an inactive call. The source made the active and inactive calls. Calls come from the whole dose curve; as a rule, active = well fitted activation curve with a large enough effect in the repeat runs; inconclusive = weak or mixed curves; inactive = flat fitted curve, though single readings scatter.
Potency is the fitted concentration of half-maximal effect.

The experiment in a line: A CellTox Green Cytotoxicity Assay to monitor cytotoxicity in HepG2 cells - 8 hour (AID 1224890). Note: nearly all actives have a fitted effect of over 45% in size. The conditions noted are these: CellTox Green fluorescence; series mostly up to 76.8 µM; cytotoxicity increase: at the top concentration. In outline: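 Cytotoxicity was tracked as dead-cell DNA fluorescence in HepG2 cells treated with test compounds at 37 C; each time-point value comes from one kinetic series spanning 0, 8, 16, 24, 32 and 40 h.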
Consider `CC1=CCC(C(C)(C)O)CC1` (stereo unspecified), for which the Potency result was “inactive”.
On the same count and under the same terms, with `Nc1ncn([C@@H]2O[C@H](CO)[C@@H](O)[C@H]2O)c(=O)n1` the entry was “inactive”; with `CCOC(=O)C(C#N)=C(c1ccccc1)c1ccccc1`, “inactive”; with `CCCCNS(=O)(=O)c1ccccc1`, “inactive”.
As for `CC(C)CC(C)(O)C#CC(C)(O)CC(C)C` (stereo unspecified), the Potency entry is “inactive”.
`c1ccc2c(c1)c1cccc3ccc4cccc2c4c31`: the Potency entry is “inactive”.
For `CCCc1c(OCCCCc2nn[nH]n2)ccc(C(C)=O)c1O`, the Potency result is “inactive”.
`COC(=O)Nc1nc2ccc(S(=O)c3ccccc3)cc2[nH]1` (stereo unspecified): the Potency result is “inactive”.
Turning to `Cc1ncc[nH]1`, the Potency result was “inactive”.
Still for that read-out and setting: the same measure for `Cc1ccc(C(=O)c2cc(O)c(O)c([N+](=O)[O-])c2)cc1`: “inactive”; for `Cc1c(OCC(F)(F)F)ccnc1CS(=O)c1nc2ccccc2[nH]1` (stereo unspecified): “inactive”; for `Nc1ccc(Nc2ccccc2)cc1`: “inactive”.
Consider `COc1cc([C@@H]2c3cc4c(cc3[C@H](O)[C@H]3COC(=O)[C@H]23)OCO4)cc(OC)c1OC`, for which the Potency entry was “inactive”.
`CC(C)OC=O`: the Potency result is “inactive”.
For `CC(C)OB(OC(C)C)OC(C)C`, the Potency result is “inactive”.
As for `C[Si](C)(C)O[Si](C)(C)C`, the Potency result is “inactive”.
`c1cc(-c2ccncc2)ccn1`: the Potency entry was “inactive”.
As for `NNc1ccc(C(=O)O)cc1`, the Potency result was “inactive”.
Still for that read-out and setting: with `Cc1cc2nc3c(=O)[nH]c(=O)nc-3n(C[C@H](O)[C@H](O)[C@H](O)CO)c2cc1C` the figure was 43.2 µM (active) and 40.5 µM (active) and 11.7 µM (active); with `CC(CCC(=O)O)(c1ccc(O)cc1)c1ccc(O)cc1`, “inactive”; with `C=C(C)C1CC=C(C)CC1` (stereo unspecified), “inactive”.
`Cc1[nH]c(=O)c(C#N)cc1-c1ccncc1`: the Potency result is “inactive”.
Take `c1ccc(Nc2ccccc2)cc1`: the “cytotoxicity increase” value was 10.7%.
On to `CCCC(=O)O`, for which the Potency entry is “inactive”.
As for `O=[N+]([O-])c1ccc2c(c1)Cc1ccccc1-2`, the Potency result was “inactive”.
`OCCO`: the Potency entry was “inactive”.
